Source: the supplement of paper PMC5641865, “A screen for kinase inhibitors identifies antimicrobial imidazopyridine aminofurazans as specific inhibitors of the Listeria monocytogenes PASTA kinase PrkA” (The Journal of Biological Chemistry, 2017)
Where “and” joins values, the source holds several entries; their conditions need not be identical. Equal values may be shown once. ± gives the standard deviation of the averaged measurements.

tested on: Listeria monocytogenes 10403S; assay: growth inhibition relative to ceftriaxone-alone control; higher = stronger potentiation of ceftriaxone growth inhibition; conditions: 10 µM; ceftriaxone 1 ug/ml; 12 h
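Also: End-point A600 read in BHI broth at 37 °C with 2% DMSO, inhibition computed as (1 − OD with compound plus ceftriaxone ÷ OD with ceftriaxone only) × 100.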

Q: For COc1cccc(-n2ncc3c(N/N=C/c4ccc(F)cc4)ncnc32)c1, which growth inhibition is on record?
A: The growth inhibition was -3.41 ± 1%.

Q: For CN1CCC(C(=O)Nc2n[nH]c3nnc(-c4ccccc4)cc23)CC1, which growth inhibition is on record?
A: The growth inhibition was 17.5 ± 11%.

Q: With Cc1cc(C(C)Nc2ccccc2)c2nc(N3CCOCC3)cc(=O)n2c1 (centres undefined) as the compound, how does the growth inhibition read?
A: Its growth inhibition is 24.3 ± 9.5%.

Q: Which growth inhibition does the source give for CCn1c(-c2nonc2N)nc2c(C#CC(C)(C)O)nc(CN3CCCC3)cc21 here?
A: The growth inhibition was 4.95 ± 5.7%.

Q: CCOc1ccc2c(-c3ccnc(Nc4cccc(C(F)(F)F)c4)n3)cnn2n1 was tested. Which growth inhibition did it give?
A: Its growth inhibition is -8.14 ± 6.9%.

Q: With COC(=O)Nc1nc2ccc(S(=O)(=O)c3ccc(NC(=O)Nc4cc(C(F)(F)F)ccc4F)cc3)cc2[nH]1 as the compound, how does the growth inhibition read?
A: The growth inhibition was -13.3 ± 8.2%.

Q: How did the growth inhibition turn out when NS(=O)(=O)c1ccc(Nc2ncc(-c3ccccc3)o2)cc1 was run?
A: Its growth inhibition is 6.88 ± 6.9%.

Q: Which growth inhibition does the source give for CCCN1CCCC(c2ccc(Nc3nc(Nc4cc(F)ccc4C(N)=O)c4cc[nH]c4n3)c(OC)c2)C1 (centres undefined) here?
A: Its growth inhibition is 1.46 ± 6.2%.

Q: How did the growth inhibition turn out when Cc1ccc([N+](=O)[O-])cc1S(=O)(=O)N(C)/N=C/c1cnc2ccc(Br)cn12 was run?
A: Its growth inhibition is 2.5 ± 4.3%.

Q: For CN(C)c1ccc2c(c1)/C(=C/Nc1ccc(S(N)(=O)=O)cc1)C(=O)N2, which growth inhibition is on record?
A: Its growth inhibition is 1.99 ± 14%.

Q: CCOc1ccn(-c2ccc(F)cc2)c(=O)c1C(=O)Nc1ccc(Oc2ccnc(N)c2Cl)c(F)c1 was tested. Which growth inhibition did it give?
A: Its growth inhibition is 23.6 ± 24%.

Q: For COc1cc(C=NNc2ncnc3c2cnn3-c2ccccc2)ccc1O, which growth inhibition is on record?
A: Its growth inhibition is 3.9 ± 5.4%.

Q: Which growth inhibition does the source give for N#Cc1c(NC(=O)c2ccccc2F)sc2c1CCCC2 here?
A: Its growth inhibition is -3.06 ± 2.3%.

Q: How did the growth inhibition turn out when Nc1ncnc2c1c(-c1cccc(OCc3ccccc3)c1)cn2C1CC(CN2CCCC2)C1 (centres undefined) was run?
A: The growth inhibition was 61.4 ± 52%.

Q: Which growth inhibition does the source give for Nc1ccc(C#Cc2cncnc2Nc2ccc(OCc3cccc(F)c3)c(Cl)c2)cc1 here?
A: Its growth inhibition is -6.22 ± 2.5%.

Q: With [O-][S+]1CCN(Cc2ccc(-c3ccc4ncnc(Nc5ccc(OCc6cccc(F)c6)c(Cl)c5)c4c3)o2)CC1 as the compound, how does the growth inhibition read?
A: The growth inhibition was -4.71 ± 1.9%.

Q: With Cc1cnc(Nc2ccc(OCCN3CCCC3)cc2)nc1Nc1cccc(S(=O)(=O)NC(C)(C)C)c1 as the compound, how does the growth inhibition read?
A: The growth inhibition was 39 ± 15%.

Q: For Cc1ccc(NC(=O)c2ccnc(N3CCCC3)c2)cc1-c1ccc(C(=O)NCC2CC2)cc1, which growth inhibition is on record?
A: Its growth inhibition is -0.943 ± 1.3%.

Q: O=C1NC(=O)C(c2cccc(Cl)c2)=C1Nc1ccc(O)c(Cl)c1 was tested. Which growth inhibition did it give?
A: The growth inhibition was -7.55 ± 15%.

Q: With COc1ccc(-c2ccc3c(NC(=O)C4CC4)n[nH]c3n2)cc1 as the compound, how does the growth inhibition read?
A: Its growth inhibition is -7.27 ± 8.3%.

Q: Cc1cc(Nc2cc(CN3CCOCC3)c3nc(C)c(Cc4ccc(Cl)cc4F)n3n2)n[nH]1 was tested. Which growth inhibition did it give?
A: Its growth inhibition is 12 ± 6.8%.

Q: COc1cc2ncn(-c3cc(OCc4ccccc4C(F)(F)F)c(C(N)=O)s3)c2cc1OC was tested. Which growth inhibition did it give?
A: The growth inhibition was -2.24 ± 0.56%.

Q: How did the growth inhibition turn out when CCn1c(-c2nonc2N)nc2c(C#CC(C)(C)O)nc(OC[C@H](N)c3ccccc3)cc21 was run?
A: Its growth inhibition is 66.2 ± 2.7%.

Q: Nc1nccc(-c2c(-c3ccc(F)cc3)ncn2C2CCNCC2)n1 was tested. Which growth inhibition did it give?
A: The growth inhibition was 2.49 ± 6.8%.

Q: How did the growth inhibition turn out when NS(=O)(=O)c1ccc(N/C=C2\C(=O)Nc3ccc4ncsc4c32)cc1 was run?
A: Its growth inhibition is -2.62 ± 4.2%.

Q: Which growth inhibition does the source give for Cc1cc(Nc2cc(N3CCN(C)CC3)nc(/C=C/c3ccccc3)n2)n[nH]1 here?
A: Its growth inhibition is 85.7 ± 18%.

Q: COC(=O)c1cncc(/C=C/c2c(C)cc(O)cc2C)c1 was tested. Which growth inhibition did it give?
A: Its growth inhibition is -6.45 ± 1.7%.

Q: For NC(=O)Cc1ccccc1Oc1nccc(-c2c(-c3ccc(F)cc3)ncn2C2CCNCC2)n1, which growth inhibition is on record?
A: The growth inhibition was -2.82 ± 0.75%.

Q: For CNC(=O)Nc1ccc(-c2nc(N3CC4CCC(C3)O4)c3cnn(C4CCC5(CC4)OCCO5)c3n2)cc1, which growth inhibition is on record?
A: The growth inhibition was 7.7 ± 6.6%.

Q: For COc1ccc(-c2cc3c(C)nc(N)nc3n([C@H]3CC[C@H](OCCO)CC3)c2=O)cn1, which growth inhibition is on record?
A: Its growth inhibition is 12.2 ± 9.5%.

Q: Cc1c(CN2CCN(C(=O)[C@H](C)O)CC2)sc2c(N3CCOCC3)nc(-c3cnc(N)nc3)nc12 was tested. Which growth inhibition did it give?
A: Its growth inhibition is 22.8 ± 8.1%.

Q: For COc1ccccc1-c1cc(/C=C2\C(=O)Nc3ncc(Br)cc32)cc(Br)c1O, which growth inhibition is on record?
A: The growth inhibition was -8.54 ± 8.1%.

Q: With CCS(=O)(=O)c1ccc(OC)c(Nc2ncc(-c3cccc(-c4ccccc4F)c3)o2)c1 as the compound, how does the growth inhibition read?
A: Its growth inhibition is 2.03 ± 2.4%.

Q: COc1cccc(-n2ncc3c(N/N=C/c4ccc(C(=O)NCCN(C)C)cc4)ncnc32)c1 was tested. Which growth inhibition did it give?
A: The growth inhibition was 0.231 ± 2.8%.

Q: NCC(=O)Nc1ccc(-n2nc(C(F)(F)F)cc2-c2ccc3c(ccc4ccccc43)c2)cc1 was tested. Which growth inhibition did it give?
A: The growth inhibition was 85.45 ± 0.52%.

Q: For Cc1ccc(O)cc1Nc1ccnc2ccc(S(C)(=O)=O)cc12, which growth inhibition is on record?
A: Its growth inhibition is -11.4 ± 13%.

Q: For COc1cc(Nc2ncc(F)c(Nc3ccc4c(n3)NC(=O)C(C)(C)O4)n2)cc(OC)c1OC, which growth inhibition is on record?
A: Its growth inhibition is 9.08% and 0.52%.

Q: How did the growth inhibition turn out when N#CCNC(=O)c1ccc(-c2ccnc(Nc3ccc(N4CCOCC4)cc3)n2)cc1 was run?
A: The growth inhibition was 33 ± 13%.

Q: For O=C1NC(=O)/C(=C/c2ccc3c(c2)OC(F)(F)O3)S1, which growth inhibition is on record?
A: The growth inhibition was 41.2 ± 7.3%.
